Experimental findings from ChEMBL document CHEMBL1961873, “Compounds: GSK PKIS; Assays: Nanosyn kinase panel” (2012) are described below.

Assay [1] has as its target High affinity nerve growth factor receptor (Homo sapiens) (UniProt P04629). The settings on record: at 1 µM.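 Also: each value is the mean percent inhibition of TRKA.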
The target of assay [2] is BDNF/NT-3 growth factors receptor (Homo sapiens) (UniProt Q16620). The settings on record: at 0.1 µM.
The target is the same in assay [3]. The note with it: at 1 µM.
In assay [4] the target is NT-3 growth factor receptor (Homo sapiens) (UniProt Q16288). The note with it: at 0.1 µM.
NT-3 growth factor receptor (Homo sapiens), sequence (Q16288 32-839 limits assumed): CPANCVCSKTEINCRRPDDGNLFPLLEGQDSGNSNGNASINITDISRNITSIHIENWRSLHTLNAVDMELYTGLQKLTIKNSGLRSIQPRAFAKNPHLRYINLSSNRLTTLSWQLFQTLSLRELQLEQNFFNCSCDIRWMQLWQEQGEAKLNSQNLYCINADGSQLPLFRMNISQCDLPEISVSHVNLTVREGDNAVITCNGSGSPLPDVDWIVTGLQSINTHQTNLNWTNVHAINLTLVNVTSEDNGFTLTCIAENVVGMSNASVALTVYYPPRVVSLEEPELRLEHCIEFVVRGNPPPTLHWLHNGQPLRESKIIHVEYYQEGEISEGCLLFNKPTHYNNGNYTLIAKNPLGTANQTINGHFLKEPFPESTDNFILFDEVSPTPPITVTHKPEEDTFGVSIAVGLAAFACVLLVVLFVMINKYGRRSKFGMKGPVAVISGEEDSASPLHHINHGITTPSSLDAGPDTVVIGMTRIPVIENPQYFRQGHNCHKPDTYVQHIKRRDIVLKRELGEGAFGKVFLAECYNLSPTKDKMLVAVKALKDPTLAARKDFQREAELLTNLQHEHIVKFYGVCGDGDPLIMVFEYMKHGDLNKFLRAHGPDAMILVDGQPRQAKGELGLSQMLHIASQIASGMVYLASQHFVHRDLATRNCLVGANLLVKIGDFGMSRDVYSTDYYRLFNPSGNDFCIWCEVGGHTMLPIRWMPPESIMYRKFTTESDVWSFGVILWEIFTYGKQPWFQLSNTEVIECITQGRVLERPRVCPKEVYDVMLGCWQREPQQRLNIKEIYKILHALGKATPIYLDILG
Assay [5] shares this target. The settings on record: at 1 µM.
The target of assay [6] is T1, Tyrosine-protein kinase TXK (Homo sapiens) (UniProt P42681).
T1 sequence (whole entry): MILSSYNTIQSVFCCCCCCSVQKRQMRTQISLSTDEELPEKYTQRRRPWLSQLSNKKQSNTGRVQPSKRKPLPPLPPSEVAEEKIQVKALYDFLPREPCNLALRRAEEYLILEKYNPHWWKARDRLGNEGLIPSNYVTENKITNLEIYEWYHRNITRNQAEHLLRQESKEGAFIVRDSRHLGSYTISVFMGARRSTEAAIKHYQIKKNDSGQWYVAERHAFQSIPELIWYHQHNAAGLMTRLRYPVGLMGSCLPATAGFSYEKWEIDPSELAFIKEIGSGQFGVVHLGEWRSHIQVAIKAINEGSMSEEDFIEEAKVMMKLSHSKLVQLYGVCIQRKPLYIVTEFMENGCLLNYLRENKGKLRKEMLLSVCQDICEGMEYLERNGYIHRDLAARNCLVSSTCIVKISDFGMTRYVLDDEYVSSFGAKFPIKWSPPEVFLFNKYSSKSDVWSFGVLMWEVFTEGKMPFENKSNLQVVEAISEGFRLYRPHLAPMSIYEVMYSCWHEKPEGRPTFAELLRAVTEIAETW
The note with it: at 0.1 µM.

Assay [7] addresses T1, Tyrosine-protein kinase TXK (Homo sapiens). The note with it: at 1 µM.
In assay [8] the target is Non-receptor tyrosine-protein kinase TYK2 (Homo sapiens) (UniProt P29597). The note with it: at 0.1 µM.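 Also: each value is a mean of the inhibition readings.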
Non-receptor tyrosine-protein kinase TYK2 (Homo sapiens), sequence (P29597 whole entry): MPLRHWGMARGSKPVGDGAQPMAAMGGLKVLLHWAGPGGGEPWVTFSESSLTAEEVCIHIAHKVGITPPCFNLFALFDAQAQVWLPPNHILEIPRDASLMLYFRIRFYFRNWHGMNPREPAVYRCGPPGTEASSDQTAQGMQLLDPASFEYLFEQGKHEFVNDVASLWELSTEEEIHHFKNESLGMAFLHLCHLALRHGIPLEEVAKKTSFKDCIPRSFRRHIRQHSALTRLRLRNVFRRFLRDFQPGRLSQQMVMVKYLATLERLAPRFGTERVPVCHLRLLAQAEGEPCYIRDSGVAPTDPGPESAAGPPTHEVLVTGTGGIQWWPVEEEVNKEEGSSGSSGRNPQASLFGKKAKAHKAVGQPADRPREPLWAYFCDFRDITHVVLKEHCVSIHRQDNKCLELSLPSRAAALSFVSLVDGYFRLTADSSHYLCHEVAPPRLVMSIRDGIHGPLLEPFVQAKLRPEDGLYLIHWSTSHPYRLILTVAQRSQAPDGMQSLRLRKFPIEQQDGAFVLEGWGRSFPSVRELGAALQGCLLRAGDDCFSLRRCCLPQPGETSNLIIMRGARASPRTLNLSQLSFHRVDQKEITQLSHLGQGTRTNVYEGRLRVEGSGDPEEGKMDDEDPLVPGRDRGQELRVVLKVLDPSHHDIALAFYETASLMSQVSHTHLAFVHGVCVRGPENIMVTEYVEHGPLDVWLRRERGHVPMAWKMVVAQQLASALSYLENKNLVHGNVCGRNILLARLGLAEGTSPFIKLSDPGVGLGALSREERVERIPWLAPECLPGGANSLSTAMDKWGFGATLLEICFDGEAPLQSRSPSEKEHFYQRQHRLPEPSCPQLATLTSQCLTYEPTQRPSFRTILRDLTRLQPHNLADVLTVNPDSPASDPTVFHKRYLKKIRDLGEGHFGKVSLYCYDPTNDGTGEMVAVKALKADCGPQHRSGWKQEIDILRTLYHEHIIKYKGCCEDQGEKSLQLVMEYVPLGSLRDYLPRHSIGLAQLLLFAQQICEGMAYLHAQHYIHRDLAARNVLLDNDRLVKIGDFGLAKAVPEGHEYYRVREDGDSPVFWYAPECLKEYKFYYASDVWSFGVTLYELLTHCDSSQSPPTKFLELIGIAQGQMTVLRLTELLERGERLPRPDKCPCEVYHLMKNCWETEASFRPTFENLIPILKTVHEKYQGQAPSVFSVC
The target in assay [9] is T2, Dual specificity protein kinase TTK (Homo sapiens) (UniProt P33981).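 Also: reported figures are mean TTK inhibition at 1 µM.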
T2 sequence (whole entry): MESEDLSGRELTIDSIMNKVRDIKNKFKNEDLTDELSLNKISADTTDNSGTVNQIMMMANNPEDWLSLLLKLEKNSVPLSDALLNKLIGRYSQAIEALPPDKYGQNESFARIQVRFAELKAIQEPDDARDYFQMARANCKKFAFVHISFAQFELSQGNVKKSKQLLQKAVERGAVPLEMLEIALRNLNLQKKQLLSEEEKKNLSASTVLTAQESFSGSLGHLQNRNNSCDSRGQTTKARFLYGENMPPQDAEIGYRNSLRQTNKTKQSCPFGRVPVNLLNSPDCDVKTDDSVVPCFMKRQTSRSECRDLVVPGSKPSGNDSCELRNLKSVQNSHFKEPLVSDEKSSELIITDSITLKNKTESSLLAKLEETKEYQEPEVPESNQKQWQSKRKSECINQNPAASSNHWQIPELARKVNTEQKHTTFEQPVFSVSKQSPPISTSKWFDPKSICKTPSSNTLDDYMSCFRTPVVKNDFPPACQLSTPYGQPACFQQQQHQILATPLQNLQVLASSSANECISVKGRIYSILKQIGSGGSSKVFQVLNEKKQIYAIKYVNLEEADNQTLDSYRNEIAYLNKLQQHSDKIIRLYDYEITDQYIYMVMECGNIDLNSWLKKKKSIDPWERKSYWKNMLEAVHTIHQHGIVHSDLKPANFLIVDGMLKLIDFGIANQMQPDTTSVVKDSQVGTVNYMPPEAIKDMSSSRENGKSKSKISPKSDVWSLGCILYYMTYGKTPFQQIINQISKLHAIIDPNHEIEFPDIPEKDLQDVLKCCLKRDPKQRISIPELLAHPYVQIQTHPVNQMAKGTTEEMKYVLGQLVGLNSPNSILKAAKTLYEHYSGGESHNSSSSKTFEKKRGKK
The note with it: at 1 µM.

Assay [10] has as its target T3, Aurora kinase A (Homo sapiens) (UniProt O14965).
T3 sequence (whole entry): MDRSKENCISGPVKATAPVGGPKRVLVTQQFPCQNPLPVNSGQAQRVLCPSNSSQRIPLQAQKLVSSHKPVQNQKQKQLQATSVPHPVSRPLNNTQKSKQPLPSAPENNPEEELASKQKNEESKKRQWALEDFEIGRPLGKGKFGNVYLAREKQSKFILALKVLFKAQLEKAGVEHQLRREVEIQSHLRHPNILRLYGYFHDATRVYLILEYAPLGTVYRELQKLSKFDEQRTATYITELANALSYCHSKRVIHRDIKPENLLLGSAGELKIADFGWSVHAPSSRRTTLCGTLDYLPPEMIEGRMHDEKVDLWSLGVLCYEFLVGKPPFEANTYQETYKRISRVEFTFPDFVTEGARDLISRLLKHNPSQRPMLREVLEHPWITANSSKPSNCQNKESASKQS
The settings on record: at 0.1 µM.

Assay [11] addresses T3, Aurora kinase A (Homo sapiens). The note with it: at 1 µM.
The target of assay [12] is Aurora kinase B (Homo sapiens) (UniProt Q96GD4). The note with it: at 0.1 µM.
Assay [13] has the same target. The note with it: at 1 µM.
For assay [14], the target named is T4, Aurora kinase C (Homo sapiens) (UniProt Q9UQB9).
T4 sequence (whole entry): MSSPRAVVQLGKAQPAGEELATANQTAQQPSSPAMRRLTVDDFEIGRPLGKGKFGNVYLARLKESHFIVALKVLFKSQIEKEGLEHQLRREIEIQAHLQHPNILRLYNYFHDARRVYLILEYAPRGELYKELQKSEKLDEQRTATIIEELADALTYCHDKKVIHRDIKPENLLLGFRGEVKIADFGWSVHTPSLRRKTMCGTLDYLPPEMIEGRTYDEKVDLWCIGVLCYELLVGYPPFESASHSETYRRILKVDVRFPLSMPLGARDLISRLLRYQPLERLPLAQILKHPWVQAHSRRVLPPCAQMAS
The settings on record: at 0.1 µM.

The target in assay [15] is T4, Aurora kinase C (Homo sapiens). The settings on record: at 1 µM.
Assay [16] concerns the target Serine/threonine-protein kinase 10 (Homo sapiens) (UniProt O94804). The settings on record: at 0.1 µM.
Assay [17] has the same target. The note with it: at 1 µM.
Assay [18] deals with T5, Mitogen-activated protein kinase kinase kinase kinase 2 (Homo sapiens) (UniProt Q12851).
T5 sequence (whole entry): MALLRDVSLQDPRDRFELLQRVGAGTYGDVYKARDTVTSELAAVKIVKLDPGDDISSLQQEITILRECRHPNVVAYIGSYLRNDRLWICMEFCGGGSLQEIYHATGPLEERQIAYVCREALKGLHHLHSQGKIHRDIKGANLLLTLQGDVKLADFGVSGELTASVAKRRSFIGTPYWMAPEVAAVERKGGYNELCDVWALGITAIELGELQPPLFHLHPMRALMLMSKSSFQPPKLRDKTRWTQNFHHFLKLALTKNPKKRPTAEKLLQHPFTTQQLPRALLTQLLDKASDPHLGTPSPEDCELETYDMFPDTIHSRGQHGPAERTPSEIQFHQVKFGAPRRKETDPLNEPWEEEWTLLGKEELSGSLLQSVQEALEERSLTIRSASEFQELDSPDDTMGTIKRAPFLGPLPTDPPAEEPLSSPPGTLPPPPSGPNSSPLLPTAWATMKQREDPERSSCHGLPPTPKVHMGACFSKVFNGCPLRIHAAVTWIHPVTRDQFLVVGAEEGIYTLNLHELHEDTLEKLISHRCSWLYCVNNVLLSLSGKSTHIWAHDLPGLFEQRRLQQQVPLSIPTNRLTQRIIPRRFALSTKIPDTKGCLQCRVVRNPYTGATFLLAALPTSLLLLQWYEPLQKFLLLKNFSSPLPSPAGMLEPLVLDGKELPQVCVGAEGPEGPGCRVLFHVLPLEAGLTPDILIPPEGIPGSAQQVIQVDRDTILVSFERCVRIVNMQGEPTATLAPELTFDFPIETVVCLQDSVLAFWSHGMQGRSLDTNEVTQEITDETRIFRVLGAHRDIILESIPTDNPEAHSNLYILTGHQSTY
The settings on record: at 0.1 µM.

The target of assay [19] is T5, Mitogen-activated protein kinase kinase kinase kinase 2 (Homo sapiens). The note with it: at 1 µM.
Assay [20] concerns the target Mitogen-activated protein kinase kinase kinase kinase 4 (Homo sapiens) (UniProt O95819). The settings on record: at 0.1 µM.

BDNF/NT-3 growth factors receptor (Homo sapiens), sequence (Q16620 32-822 limits assumed): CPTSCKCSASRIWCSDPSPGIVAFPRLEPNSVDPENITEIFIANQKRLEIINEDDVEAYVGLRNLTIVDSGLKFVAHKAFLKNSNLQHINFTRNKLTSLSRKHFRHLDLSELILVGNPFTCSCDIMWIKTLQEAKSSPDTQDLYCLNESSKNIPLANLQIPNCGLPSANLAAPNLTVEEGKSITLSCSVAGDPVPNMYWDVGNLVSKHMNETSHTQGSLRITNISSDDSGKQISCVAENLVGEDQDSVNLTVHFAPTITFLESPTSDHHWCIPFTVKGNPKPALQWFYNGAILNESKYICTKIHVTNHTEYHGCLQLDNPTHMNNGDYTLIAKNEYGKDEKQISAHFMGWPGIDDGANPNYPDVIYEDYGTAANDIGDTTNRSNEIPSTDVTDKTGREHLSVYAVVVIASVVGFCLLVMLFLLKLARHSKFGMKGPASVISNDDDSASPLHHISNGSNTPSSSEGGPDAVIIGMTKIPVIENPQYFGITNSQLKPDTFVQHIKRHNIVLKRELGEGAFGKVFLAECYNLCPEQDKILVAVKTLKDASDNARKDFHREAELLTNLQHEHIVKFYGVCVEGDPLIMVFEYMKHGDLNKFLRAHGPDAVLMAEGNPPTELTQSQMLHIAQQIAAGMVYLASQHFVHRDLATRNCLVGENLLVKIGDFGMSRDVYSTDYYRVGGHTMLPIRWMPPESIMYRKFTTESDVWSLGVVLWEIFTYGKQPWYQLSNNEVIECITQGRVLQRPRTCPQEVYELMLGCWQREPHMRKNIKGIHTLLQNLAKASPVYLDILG
Serine/threonine-protein kinase 10 (Homo sapiens), sequence (O94804 whole entry, looked up): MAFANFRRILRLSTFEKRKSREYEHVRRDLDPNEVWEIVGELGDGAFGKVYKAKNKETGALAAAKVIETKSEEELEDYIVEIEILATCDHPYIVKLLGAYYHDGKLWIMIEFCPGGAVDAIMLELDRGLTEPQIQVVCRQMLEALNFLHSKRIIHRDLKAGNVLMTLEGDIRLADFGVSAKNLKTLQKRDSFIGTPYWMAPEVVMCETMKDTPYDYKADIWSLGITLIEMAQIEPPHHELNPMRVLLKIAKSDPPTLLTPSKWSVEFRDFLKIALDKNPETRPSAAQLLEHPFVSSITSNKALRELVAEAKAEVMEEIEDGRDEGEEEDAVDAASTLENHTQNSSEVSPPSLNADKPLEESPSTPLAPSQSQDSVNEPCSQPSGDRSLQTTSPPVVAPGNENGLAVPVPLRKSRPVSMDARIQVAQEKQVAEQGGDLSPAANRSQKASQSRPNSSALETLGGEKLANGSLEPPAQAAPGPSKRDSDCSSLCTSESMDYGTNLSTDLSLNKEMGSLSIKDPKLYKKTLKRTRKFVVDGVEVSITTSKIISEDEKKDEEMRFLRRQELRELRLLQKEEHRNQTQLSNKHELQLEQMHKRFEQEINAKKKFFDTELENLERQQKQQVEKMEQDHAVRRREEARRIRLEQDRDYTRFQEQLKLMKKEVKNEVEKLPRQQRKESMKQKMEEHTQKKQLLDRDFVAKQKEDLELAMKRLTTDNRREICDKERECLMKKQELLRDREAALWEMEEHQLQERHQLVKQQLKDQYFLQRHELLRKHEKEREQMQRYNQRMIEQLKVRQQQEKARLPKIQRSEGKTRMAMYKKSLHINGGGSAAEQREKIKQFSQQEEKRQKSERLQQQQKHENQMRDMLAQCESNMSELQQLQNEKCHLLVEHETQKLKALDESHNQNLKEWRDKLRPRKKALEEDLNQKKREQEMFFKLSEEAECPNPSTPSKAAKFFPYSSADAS
Mitogen-activated protein kinase kinase kinase kinase 4 (Homo sapiens), sequence (O95819 2-1239 limits assumed): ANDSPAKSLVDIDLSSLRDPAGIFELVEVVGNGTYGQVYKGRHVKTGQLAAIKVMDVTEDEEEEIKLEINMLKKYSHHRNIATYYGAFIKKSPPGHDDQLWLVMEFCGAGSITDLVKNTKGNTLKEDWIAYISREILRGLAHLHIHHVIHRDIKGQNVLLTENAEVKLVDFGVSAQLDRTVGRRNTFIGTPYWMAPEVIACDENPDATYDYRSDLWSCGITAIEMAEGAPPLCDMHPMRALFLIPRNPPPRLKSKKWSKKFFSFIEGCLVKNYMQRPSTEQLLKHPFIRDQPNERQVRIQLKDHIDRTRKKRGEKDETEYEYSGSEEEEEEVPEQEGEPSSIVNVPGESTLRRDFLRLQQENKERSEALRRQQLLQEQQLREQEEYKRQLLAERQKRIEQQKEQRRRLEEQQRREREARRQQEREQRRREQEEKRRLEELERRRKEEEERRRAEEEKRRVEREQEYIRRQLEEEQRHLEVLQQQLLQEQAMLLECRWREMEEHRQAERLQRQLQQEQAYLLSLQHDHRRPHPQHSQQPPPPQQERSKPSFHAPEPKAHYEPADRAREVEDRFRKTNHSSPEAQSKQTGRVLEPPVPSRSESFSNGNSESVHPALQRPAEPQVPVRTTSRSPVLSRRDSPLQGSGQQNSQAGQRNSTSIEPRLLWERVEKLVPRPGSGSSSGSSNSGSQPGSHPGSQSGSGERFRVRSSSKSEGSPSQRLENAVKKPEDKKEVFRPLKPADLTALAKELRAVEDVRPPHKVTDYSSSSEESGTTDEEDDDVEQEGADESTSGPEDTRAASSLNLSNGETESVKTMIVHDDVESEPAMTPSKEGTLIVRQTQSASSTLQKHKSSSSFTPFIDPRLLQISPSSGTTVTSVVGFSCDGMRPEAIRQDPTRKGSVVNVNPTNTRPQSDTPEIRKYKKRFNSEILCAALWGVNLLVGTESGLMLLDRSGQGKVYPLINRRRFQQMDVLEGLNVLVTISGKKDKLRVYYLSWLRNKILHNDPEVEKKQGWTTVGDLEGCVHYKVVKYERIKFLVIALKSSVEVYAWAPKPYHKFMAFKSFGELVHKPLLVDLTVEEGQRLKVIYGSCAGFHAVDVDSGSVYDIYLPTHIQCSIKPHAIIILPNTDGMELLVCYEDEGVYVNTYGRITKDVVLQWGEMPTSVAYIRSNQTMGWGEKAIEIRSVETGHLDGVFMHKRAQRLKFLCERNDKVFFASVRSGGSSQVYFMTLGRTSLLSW

For `CCN(CC)Cc1ccc(Nc2nccc(-c3cnn4ncccc34)n2)cc1`, the inhibition (commonly the change of the read-out against control, counted positive when it falls) in assay [1] was found to be 12.1%; in assay [2], 4.49%; in [3], 7.47%; in assay [4] it was 2.83%; in assay [5], 5.86%; in assay [6], 0.47%. For the same compound, the inhibition was 1.91% in [7]; -7.84% in assay [8]; 29.4% in assay [9]; 4.39% in [10]; 34.3% in assay [11]; 27.5% in [12]. For the same compound, the inhibition in assay [13] turned out to be 63.7%; in assay [14], 38%; in [15] it was 84.6%; in [16], 7.37%; in [17], 18%; in [18], 3.21%. The inhibition in [19] is 21.2%; in assay [20], 5.41%.
On to `O=C(Nc1ccc(Oc2ccc3[nH]c(NC(=O)c4ccccc4)nc3c2)cc1)Nc1cc(C(F)(F)F)ccc1F`, for which the inhibition in assay [1] amounted to 52.2%; in [2] it was 5.11%; in assay [3], 35.1%; in [4], 8.01%; in assay [5], 41%; in assay [6] it was 3.06%. The inhibition is 6.27% in assay [7]; -4.63% in [8]; 19.2% in assay [9]; 1.31% in [10]; 12.4% in assay [11]; 0.59% in assay [12]. The inhibition in [13] was 13.9%; in assay [14], 3.42%; in assay [15], 40.8%; in assay [16], 12.8%; in assay [17], 50.2%; in [18], 1.6%. In addition, the inhibition in assay [19] was found to be 19%; in assay [20], 3.95%.
With `O=C(Nc1n[nH]c2nc(-c3ccc(O)cc3)c(Br)cc12)C1CC1`, the inhibition in assay [1] was 12.3%; in assay [2], 5.55%; in [3] it was 14.5%; in assay [4], 5.79%; in assay [5], 16.4%; in assay [6], 4.99%. Further, the inhibition is 9.15% in [7]; -1.54% in assay [8]; 15.3% in assay [9]; 5.34% in assay [10]; 37.7% in assay [11]; 4.29% in assay [12]. Further, the inhibition was 12.7% in assay [13]; 2.12% in assay [14]; 8.73% in assay [15]; 16.2% in [16]; 61.3% in [17]; 7% in assay [18]. The results for the inhibition in [19] and in assay [20] were 34.4% and 32.2%, respectively.
Turning to `CNC(=O)c1cncc(/C=C/c2c(C)cccc2C)c1`, the inhibition in [1] worked out at 0.47%; in [2], 0.05%; in assay [3], 0.22%; in assay [4] it was 0.47%; in assay [5], 1.16%; in assay [6], 5.71%. Further, the inhibition in assay [7] is 35.6%; in assay [8], -0.15%; in assay [9], 5.33%; in assay [10], -1.77%; in [11], -0.78%; in assay [12] it was -3.36%. The inhibition is -3.06% in [13]; -3.26% in assay [14]; -9.54% in assay [15]; 1.24% in assay [16]; 10.3% in [17]; 0.91% in [18]. Moreover, the inhibition in assay [19] amounted to 4.59%; in assay [20] it was 4.81%.
As for `CCS(=O)(=O)c1ccc(OC)c(Nc2ncc(-c3cccc(-c4ccccc4F)c3)o2)c1`, the inhibition in assay [1] came out at 26%; in [2], 7.74%; in assay [3] it was 39.2%; in [4] it was 7.3%; in assay [5], 39.5%; in [6], 5.11%. The inhibition is 31.2% in assay [7]; 1.51% in [8]; 3.52% in assay [9]; 0.79% in assay [10]; 15% in [11]; 3.23% in assay [12]. For the same compound, the inhibition in assay [13] was 3.48%; in assay [14], 0.45%; in [15], -0.17%; in assay [16] it was 2.05%; in [17], 15.4%; in assay [18] it was 1.69%. Besides, the inhibition in assay [19] came out at 2.38%; in assay [20], 2.34%.
